Calls of active or inactive are those of the source. Unless noted, the rule behind the calls is not given here.
Tests used:
[1] = system: Wnt5a (protein binding on small-molecule microarray); assay: Wnt5a binders on small-molecule microarray, primary screen, biophysical, 635/667 nm fluorescence (AID 1142); settings: 635 nm fluorescence, higher = more signal;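 note: fluorescence read at 667 nm with signal to noise per printed feature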
[2] = cell viability in Huh7 cells, primary screen, cytotoxicity control for HCV replication inhibitor project, CellTiter-Glo luminescence, basal, 48 h (AID 1143); settings: Huh7 HCV replicon, higher = more signal, called active from +8 up or from −8 down;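 note: Huh7 hepatoma cells carrying a hepatitis C replication reporter with no stimulus; test concentration not given here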
[3] = P. aeruginosa biofilm formation inhibitors, primary screen, PAO1 strain, BacTiter-Glo luminescence, LB-PBS (AID 1144); settings: 12 h, higher = more signal
[4] = CREB reporter modulators without forskolin, primary screen, cell-based, PC12, CRE-LacZ reporter, unstimulated (AID 1145); settings: no forskolin, luminescence, 4.5 h, higher = more signal, called active from +8 up or from −8 down
[5] = CREB reporter modulators under forskolin, primary screen, cell-based, PC12, CRE-LacZ reporter, forskolin-stimulated (AID 1146); settings: luminescence, 4.5 h, higher = more signal, called active from +8 up or from −8 down;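 note: PC12 cells with 6xCRE LacZ reporter stimulated by forskolin 10 µM; beta-galactosidase reporter signal reflecting CREB driven transcription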
[6] = target: Streptavidin (Streptomyces avidinii) (UniProt P22629); assay: streptavidin binders on small-molecule microarray, primary screen, artefact control for SMM compound annotation, biophysical, 635/667 nm fluorescence (AID 1147); settings: streptavidin binding, higher = more signal;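 note: signal reflects streptavidin binding to arrayed compounds as a control protein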
[7] = small-molecule binders of probe aInhba, primary screen, biochemical, small-molecule microarray, 635/667 nm fluorescence (AID 1148); settings: higher = more signal;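 note: score merges 667nm spot fluorescence with signal-to-noise for antibody binding to printed compounds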
[8] = target: Torsin-1A (Homo sapiens) (UniProt O14656); assay: torsin A binders from cell lysate, primary screen, small-molecule microarray, wild-type, 635/667 nm (AID 1149); settings: COS7 hTOR1A-WT lysate, 635 nm fluorescence, higher = more signal
[9] = target: Torsin-1A (Homo sapiens) (UniProt O14656); assay: small-molecule binders of mutant TOR1A in lysate, primary screen, cell lysate, small-molecule microarray, COS7 lysate, 635/667 nm fluorescence (AID 1150); settings: COS7 hTOR1A mutant lysate, 635 nm fluorescence, higher = more signal;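 note: score pools 667 nm emission and signal to noise measuring lysate protein binding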
[10] = system: Sonic hedgehog protein (Shh); assay: small-molecule binders of Shh protein, primary screen, biochemical, small-molecule microarray, 635/667 nm fluorescence (AID 1151); settings: small-molecule microarray binding, 635 nm fluorescence; higher = more signal;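 note: Shh protein binding to compounds spotted on small-molecule microarray slides; score combines spot fluorescence intensity with signal-to-noise across triplicate slides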
[11] = E. coli DRC41 culture turbidity changes, primary screen, E. coli filamentation inducer project, strain DRC41, OD650, 48 h (AID 1152);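 note: E. coli MC1000 strain DRC41 lacking acrAB efflux pump and sulA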; settings: E. coli DRC41 (acrAB sulA), higher = more signal, called active from +8 up or from −8 down
[12] = small-molecule binders of probe aLefty1, primary screen, biochemical, small-molecule microarray, 635/667 nm fluorescence (AID 1153); settings: higher = more signal;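 note: score merges spot fluorescence with signal-to-noise ratio from the scanned slide images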
[13] = PSAC antagonists in infected red cells, primary screen, cell-based, P. falciparum Indochina, OD700, 1 h (AID 1154); settings: P. falciparum Indochina infected RBC osmotic lysis, higher = more signal, called active from +8 up or from −8 down
[14] = PSAC antagonists in infected red cells, primary screen, cell-based, P. falciparum Indochina, OD700, 2 h (AID 1155);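 note: lysis reports solute entry through the parasite surface anion channel PSAC; channel blockers reduce lysis of infected cells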; settings: P. falciparum Indochina infected erythrocytes, osmotic lysis OD700; higher = more signal, called active from +8 up or from −8 down
[15] = osmotic lysis modulators in infected erythrocytes, primary screen, PSAC antagonist project, cell-based, P. falciparum Indochina, OD700, 3 h (AID 1156); settings: higher = more signal, called active from +8 up or from −8 down
[16] = PSAC antagonists in infected red cells, primary screen, cell-based, P. falciparum Indochina, OD700, 18 h (AID 1157); settings: P. falciparum Indochina infected erythrocytes, osmotic lysis OD700, 18 h; higher = more signal, called active from +8 up or from −8 down
[17] = modulators of S6 phosphorylation in cells, primary screen, cell-based, A549, cytoblot, luminescence, serum-stimulated (AID 1158); settings: A549 phospho-S6 cytoblot, 5 h, higher = more signal;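 note: serum-stimulated A549 lung adenocarcinoma cells; signal is phosphorylated S6 detected by cytoblot immunostaining with HRP secondary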
[18] = target: NADPH oxidase 2 (Homo sapiens) (UniProt P04839); assay: NOX2-dependent H2O2 signal modulators, primary screen, NOX inhibitor project, cell-based, HEK293-NOX2, PMA-stimulated, Amplex Red fluorescence (AID 1159); settings: 45 min, higher = more signal, called active from +8 up or from −8 down; note: test concentration not given here
[19] = target: NADPH oxidase 4 (Homo sapiens) (UniProt Q9NPH5); assay: NOX4-dependent H2O2 signal modulators, primary screen, NOX inhibitor project, cell-based, HEK293-NOX4, tetracycline-induced, Amplex Red fluorescence (AID 1160); settings: 45 min, higher = more signal, called active from +8 up or from −8 down
[20] = target: NADPH oxidase 5 (Homo sapiens) (UniProt Q96PH1); assay: NOX5-dependent H2O2 signal modulators, primary screen, NOX inhibitor project, cell-based, HEK293-NOX5, Amplex Red fluorescence (AID 1161); settings: HEK293-NOX5, ionomycin, 45 min, higher = more signal
Sequence of NADPH oxidase 5 (Homo sapiens) (Q96PH1 whole entry, looked up): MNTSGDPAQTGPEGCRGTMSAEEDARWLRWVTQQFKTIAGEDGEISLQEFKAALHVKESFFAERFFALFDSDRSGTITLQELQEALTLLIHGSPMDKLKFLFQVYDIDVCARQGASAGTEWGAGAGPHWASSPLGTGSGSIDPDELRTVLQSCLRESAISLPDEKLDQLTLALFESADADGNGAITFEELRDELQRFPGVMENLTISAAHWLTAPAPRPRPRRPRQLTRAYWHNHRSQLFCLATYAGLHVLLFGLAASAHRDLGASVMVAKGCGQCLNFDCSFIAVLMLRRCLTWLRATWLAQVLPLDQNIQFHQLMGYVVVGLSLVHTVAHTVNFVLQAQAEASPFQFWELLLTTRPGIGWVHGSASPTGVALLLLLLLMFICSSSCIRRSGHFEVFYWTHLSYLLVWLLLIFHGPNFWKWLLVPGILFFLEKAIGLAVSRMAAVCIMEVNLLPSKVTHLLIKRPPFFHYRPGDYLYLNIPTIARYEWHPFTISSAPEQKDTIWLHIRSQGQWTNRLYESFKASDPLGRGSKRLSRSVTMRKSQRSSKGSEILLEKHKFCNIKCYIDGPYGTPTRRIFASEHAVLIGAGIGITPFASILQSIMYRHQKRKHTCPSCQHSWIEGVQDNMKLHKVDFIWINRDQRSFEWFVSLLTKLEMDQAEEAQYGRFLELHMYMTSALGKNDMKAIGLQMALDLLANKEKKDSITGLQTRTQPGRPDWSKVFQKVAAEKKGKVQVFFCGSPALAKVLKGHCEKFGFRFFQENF

Sequence of Streptavidin (Streptomyces avidinii) (P22629 whole entry, looked up): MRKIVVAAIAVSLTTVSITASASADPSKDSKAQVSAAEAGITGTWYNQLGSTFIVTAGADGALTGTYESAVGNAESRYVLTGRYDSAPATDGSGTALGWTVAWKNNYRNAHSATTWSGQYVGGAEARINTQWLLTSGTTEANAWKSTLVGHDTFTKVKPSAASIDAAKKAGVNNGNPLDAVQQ
Sequence of Torsin-1A (Homo sapiens) (O14656 whole entry, looked up): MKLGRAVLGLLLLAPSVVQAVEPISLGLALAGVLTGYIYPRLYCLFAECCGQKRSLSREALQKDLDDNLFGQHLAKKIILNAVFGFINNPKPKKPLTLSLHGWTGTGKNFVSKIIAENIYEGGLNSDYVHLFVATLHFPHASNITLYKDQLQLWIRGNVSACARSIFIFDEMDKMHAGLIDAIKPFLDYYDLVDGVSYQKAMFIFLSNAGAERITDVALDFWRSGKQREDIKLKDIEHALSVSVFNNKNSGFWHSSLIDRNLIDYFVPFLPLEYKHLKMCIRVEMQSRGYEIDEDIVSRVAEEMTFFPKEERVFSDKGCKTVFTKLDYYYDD
Sequence of NADPH oxidase 2 (Homo sapiens) (P04839 whole entry, looked up): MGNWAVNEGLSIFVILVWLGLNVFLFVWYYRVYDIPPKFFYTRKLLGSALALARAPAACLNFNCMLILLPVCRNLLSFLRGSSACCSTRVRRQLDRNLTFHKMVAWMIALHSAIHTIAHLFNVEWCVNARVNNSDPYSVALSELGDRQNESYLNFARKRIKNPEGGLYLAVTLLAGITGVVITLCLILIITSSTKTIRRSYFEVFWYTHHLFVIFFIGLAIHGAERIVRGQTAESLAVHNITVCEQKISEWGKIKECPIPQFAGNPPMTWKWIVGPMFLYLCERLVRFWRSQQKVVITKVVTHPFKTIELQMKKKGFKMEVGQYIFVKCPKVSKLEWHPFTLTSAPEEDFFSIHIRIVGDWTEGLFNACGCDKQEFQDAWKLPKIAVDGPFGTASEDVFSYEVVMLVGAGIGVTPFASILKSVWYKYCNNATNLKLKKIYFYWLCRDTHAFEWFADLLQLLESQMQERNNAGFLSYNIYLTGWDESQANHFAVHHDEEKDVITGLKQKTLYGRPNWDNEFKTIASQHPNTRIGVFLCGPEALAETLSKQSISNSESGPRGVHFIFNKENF
Sequence of NADPH oxidase 4 (Homo sapiens) (Q9NPH5 whole entry, looked up): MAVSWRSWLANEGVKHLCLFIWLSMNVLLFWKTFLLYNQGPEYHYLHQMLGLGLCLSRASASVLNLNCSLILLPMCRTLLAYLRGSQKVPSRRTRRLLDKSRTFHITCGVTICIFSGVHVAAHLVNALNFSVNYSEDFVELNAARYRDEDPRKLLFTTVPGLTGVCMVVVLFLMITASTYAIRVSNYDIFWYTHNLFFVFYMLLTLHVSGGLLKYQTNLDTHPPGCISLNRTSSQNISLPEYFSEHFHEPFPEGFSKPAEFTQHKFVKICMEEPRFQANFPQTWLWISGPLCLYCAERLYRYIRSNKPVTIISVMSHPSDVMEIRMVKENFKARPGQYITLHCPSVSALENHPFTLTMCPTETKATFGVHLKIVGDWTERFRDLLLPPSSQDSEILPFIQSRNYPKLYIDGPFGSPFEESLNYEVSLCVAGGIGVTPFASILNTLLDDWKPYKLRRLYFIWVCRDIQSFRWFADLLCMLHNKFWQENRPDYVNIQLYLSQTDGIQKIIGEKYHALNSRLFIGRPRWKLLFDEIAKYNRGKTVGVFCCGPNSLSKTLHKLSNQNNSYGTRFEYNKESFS

Row | Compound | composite z-score [1] | z-score [2] | z-score [3] | z-score [4] | z-score [5] | composite z-score [6] | composite z-score [7] | composite z-score [8] | composite z-score [9] | composite z-score [10] | z-score [11] | composite z-score [12] | z-score [13] | z-score [14] | z-score [15] | z-score [16] | z-score [17] | z-score [18] | z-score [19] | z-score [20]
1 | COC(=O)C(CC#Cc1ccc2c(c1)[C@]1(C(=O)N2)[C@H](c2ccc(OCCO)cc2)N2[C@H](c3ccccc3)[C@H](c3ccccc3)OC(=O)[C@H]2[C@@H]1C(=O)N1CCc2cc(OC)c(OC)cc2C1)C(=O)OC | 0.714 | -0.6 (inactive) | 0.188 (inactive) | -0.0688 (inactive) | 2.19 (inactive) | 1.52 | 0.542 | 0.668 | 0.623 | 1.91 | -0.339 (inactive) | 1.08 | 3.44 (inactive) | 1.89 (inactive) | 0.506 (inactive) | 0.754 (inactive) | -0.214 | 1.13 (inactive) | 0.632 (inactive) | 1.96
2 | CCCCCN1CC=CC23O[C@@H]4C=CCCOC(=O)C4[C@H]2C(=O)N(CCCCCO)[C@@H]3C1=O (stereo not given in full) | -0.619 | 0.477 (inactive) | -0.978 (inactive) | -0.895 (inactive) | -0.443 (inactive) | -0.729 | -0.157 | 1.82 | 0.843 | 0.225 | 1.09 (inactive) | -0.0984 | 1.73 (inactive) | 1.1 (inactive) | 2.68 (inactive) | 0.575 (inactive) | 0.708 | 1.36 (inactive) | 0.228 (inactive) | 1.32
3 | C=C(COC)/C(=C/C[C@H](OC(C)=O)c1ccc(CO)o1)c1cc(C(=O)OC)ccc1OC | 0.122 | -3.08 (inactive) | -0.261 (inactive) | 1.78 (inactive) | 1.71 (inactive) | -0.427 | -0.154 | -0.156 | 0.647 | 0.756 | 0.506 (inactive) | -0.193 | 1.25 (inactive) | -2.29 (inactive) | 0.672 (inactive) | -2.07 (inactive) | 0.873 | -1.85 (inactive) | -1.92 (inactive) | -1.14
4 | O=C(NCCN1CCOCC1)C1N=C(c2ccc(OCCCO)cc2)N(c2ccccc2)O1 (stereo not given) | 0.889 | 0.213 (inactive) | 1.27 (inactive) | 1.78 (inactive) | 0.552 (inactive) | 0.284 | 0.0219 | 1.86 | 2.3 | 1.42 | 0.759 (inactive) | 0.0709 | 6.99 (inactive) | 0.287 (inactive) | -0.625 (inactive) | 0.399 (inactive) | -0.441 | 1.45 (inactive) | -0.0142 (inactive) | -0.429
5 | Cc1ccc(S[C@]2(C(=O)NCCCN(C)C)CC(=O)N(Cc3cc(C(F)(F)F)cc(C(F)(F)F)c3)[C@@H]2c2ccc(CO)cc2)cc1 | -0.202 | -0.0481 (inactive) | -0.617 (inactive) | -0.152 (inactive) | 1.19 (inactive) | -0.529 | 0.0363 | -0.0089 | -0.256 | -0.664 | -0.48 (inactive) | -0.506 | 1.24 (inactive) | 0.0808 (inactive) | -0.0534 (inactive) | 0.327 (inactive) | 1.11 | -0.373 (inactive) | 0.414 (inactive) | 0.942
6 | CC(C)N1C(=O)c2ccccc2[C@](C)(C(=O)NCCN2CCOCC2)[C@@H]1c1ccc(CO)cc1 | -0.568 | 0.0068 (inactive) | 0.358 (inactive) | 0.585 (inactive) | -0.875 (inactive) | -0.854 | -0.0719 | 0.0436 | 0.212 | -0.776 | -0.469 (inactive) | 0.0451 | 2.19 (inactive) | 0.0259 (inactive) | 0.914 (inactive) | 0.426 (inactive) | -0.522 | 1.05 (inactive) | 0.627 (inactive) | 0.283
7 | O=C1c2ccccc2[C@](Cc2ccccc2I)(C(=O)NCCN2CCOCC2)[C@H](c2ccc(CO)cc2)N1Cc1ccccc1Cl | 0.66 | -2.57 (inactive) | 0.825 (inactive) | -0.0512 (inactive) | -1.01 (inactive) | 0.851 | 0.62 | 0.442 | 0.244 | 1.43 | 0.065 (inactive) | 0.559 | 11.7 (active) | 1.47 (inactive) | 1.01 (inactive) | 0.818 (inactive) | -0.0261 | -0.136 (inactive) | 0.707 (inactive) | 0.608
8 | CC(C)CNC(=O)[C@@]1(Cc2ccccc2I)c2ccccc2C(=O)N(C2CCCCC2)[C@H]1c1ccc(CO)cc1 | 0.705 | -1.71 (inactive) | 0.0484 (inactive) | -0.206 (inactive) | -0.0769 (inactive) | -0.346 | 0.23 | 0.222 | 0.551 | 0.187 | -0.664 (inactive) | 0.257 | 3.85 (inactive) | 0.198 (inactive) | 2.26 (inactive) | 0.183 (inactive) | -0.141 | -0.394 (inactive) | 0.839 (inactive) | 0.184
9 | C=CCOC(=O)[C@H]1[C@@H]2C(=O)O[C@@H](c3ccccc3)[C@@H](c3ccccc3)N2[C@@H](c2ccc(OCCOC(=O)[C@H]3C[C@H]4C(=O)N[C@@H](CCCCN(C)C)C(=O)N4[C@H]3c3ccc(O)cc3)cc2)[C@]12C(=O)Nc1ccc(I)cc12 | 0.0259 | -0.264 (inactive) | 0.549 (inactive) | -0.268 (inactive) | 0.259 (inactive) | 1.23 | 0.135 | 1.94 | 1.33 | 1.96 | -0.635 (inactive) | 0.461 | 5.21 (inactive) | 1.13 (inactive) | -0.286 (inactive) | 0.522 (inactive) | -0.236 | 2.18 (inactive) | 1.06 (inactive) | 1.72
